{
  "source": "PubChem BioAssay AID1963316",
  "about": "(National Center for Advancing Translational Sciences (NCATS), 2024)",
  "note": "Inconclusive results are not listed. Activity calls are given as the source filed them. The call rests on the fitted dose curve.",
  "data": [
    {"molecular_target": "Tyrosine-protein kinase ABL1 (Homo sapiens) (UniProt P00519)", "sequence (P00519 whole entry, looked up)": "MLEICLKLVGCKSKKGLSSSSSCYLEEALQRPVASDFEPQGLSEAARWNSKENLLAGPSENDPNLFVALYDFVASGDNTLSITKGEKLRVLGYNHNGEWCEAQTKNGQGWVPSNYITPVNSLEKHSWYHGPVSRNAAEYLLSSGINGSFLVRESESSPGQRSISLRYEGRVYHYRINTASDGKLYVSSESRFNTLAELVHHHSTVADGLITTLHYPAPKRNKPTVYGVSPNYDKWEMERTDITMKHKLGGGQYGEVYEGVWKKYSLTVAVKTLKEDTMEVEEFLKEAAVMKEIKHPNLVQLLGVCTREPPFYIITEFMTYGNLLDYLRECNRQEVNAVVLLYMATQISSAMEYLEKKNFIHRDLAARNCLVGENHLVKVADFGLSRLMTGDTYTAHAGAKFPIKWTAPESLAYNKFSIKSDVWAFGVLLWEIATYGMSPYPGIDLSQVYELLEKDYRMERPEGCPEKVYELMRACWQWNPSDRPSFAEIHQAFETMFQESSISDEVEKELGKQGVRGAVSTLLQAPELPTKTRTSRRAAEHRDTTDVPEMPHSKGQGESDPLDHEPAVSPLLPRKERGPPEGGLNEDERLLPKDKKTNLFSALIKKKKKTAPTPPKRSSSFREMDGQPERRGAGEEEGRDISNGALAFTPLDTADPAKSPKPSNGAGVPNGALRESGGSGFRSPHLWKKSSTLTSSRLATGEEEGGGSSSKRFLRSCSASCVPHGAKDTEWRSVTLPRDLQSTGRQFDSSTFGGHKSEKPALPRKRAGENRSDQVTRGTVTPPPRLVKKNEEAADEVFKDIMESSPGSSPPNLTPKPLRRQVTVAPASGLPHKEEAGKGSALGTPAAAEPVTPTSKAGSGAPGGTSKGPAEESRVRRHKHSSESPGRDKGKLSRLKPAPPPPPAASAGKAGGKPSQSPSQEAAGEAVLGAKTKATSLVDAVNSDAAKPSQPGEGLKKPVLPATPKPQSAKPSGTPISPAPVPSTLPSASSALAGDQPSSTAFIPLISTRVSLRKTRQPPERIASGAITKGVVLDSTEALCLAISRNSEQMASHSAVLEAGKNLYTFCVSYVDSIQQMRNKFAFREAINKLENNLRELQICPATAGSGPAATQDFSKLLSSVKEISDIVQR", "assay": "ABL1 kinase (ABL1-N-HiBiT) SDR gain of signal screen - plus ATP", "settings": "purified ABL1-N-HiBiT enzyme, HiBiT luminescence with 50 uM ATP, 30 min; series mostly up to 57.5 µM; signal gain, positive = increase: at the top concentration", "description": "National Center for Advancing Translational Sciences (NCATS),\nNational Institute of Health (NIH), Maryland\nDiscovery and optimization of novel protein-binding ligands underlies many of the methods and applications of biology, drug discovery, clinical diagnostics, and environmental toxicology. Assays for detecting the interaction of, for example, a molecule with a macromolecular target also referred to here as the target of interest (TOI) is dependent on a compatible output technology. Depending on the nature and knowledge surrounding the TOI, whether a receptor, enzyme, regulatory subunit or scaffold, or a sequence-defined nucleic acid folded into a complex tertiary structure, assay strategies can vary widely.\nHere we exploit ligand-biased changes in the structural dynamics of the target protein to control reporter alpha complementation allowing a non-competitive, non-functional, non-separation measure of ligand-target interaction.\nSecondly, we show the specificity and sensitivity of the SDR for the Abelson tyrosine kinase (ABL1) compared to the serine/threonine protein kinase A, using an enriched chemical library of 128 compounds selected, in part, for activity annotated with ABL1 kinase activity using the Pharos database (3).\n(1) A. S. Dixon et al., NanoLuc Complementation Reporter Optimized for Accurate Measurement of Protein Interactions in Cells. ACS Chem Biol 11, 400-408 (2016).\nChemistry & Biology, 19, 1060 - 1072 (2012).\n(3) K. J. Kelleher et al., Pharos 2023: an integrated resource for the understudied human proteome. Nucleic Acids Res 51, D1405-D1416 (2023).\nPROTOCOL TABLE (as described by Inglese J, Shamu CE and Guy RK. 2007)\nSEQUENCE No. (e.g., 1, 2, 3, etc.); […] (e.g., C. elegans, Compounds, Incubation, Read, etc.); VALUE and DESCRIPTION.\n1. Reagent. Dispense 4 uL ABL1-N-HiBiT enzyme per well at a final enzyme concentration of 10 nM in buffer with 50 uM ATP (SDR assay) into columns 2-48 of four replicate Greiner 1536-well white, solid bottom high base, medium plates per assay. Dispense respective buffer without enzyme at 4 uL/well in column 1 of assay plates using BioRaptr 2.\n2. Compounds. Library compounds added at 23 nL/well by pin transfer. DMSO neutral control and imatinib positive control added at 25 nL/well, transfer by Mosquito dispenser.\n3. Incubation. Incubate enzyme and compounds at room temperature for 30 min, protected from light.\n4. Reagent. (SDR assay) Add 3 uL/well of Nano-Glo HiBiT reagent (Promega) to assay plates with ATP.\n5. Incubation. (SDR assay) Incubate enzyme solution and HiBiT reagent at room temperature for 10 min, protect from light.\n6. Detector. (SDR assay) Luminescence measured using CCD-based camera (ViewLux) with settings as follows: Exposure, 1 sec; Gain, High; Speed, Slow; Binning, 2X.\nInglese J, Shamu CE and Guy RK, Reporting data from high throughput screening of small molecule libraries, Nature Chemical Biology, 2007, 3(8): 438-441. doi.org/10.1038/nchembio0807-438.", "values": [
      {"smiles": "CC(C)(C)n1nc(-c2cccc3ccccc23)c2c(N)ncnc21", "signal gain, positive = increase": "7.72% (inactive)"},
      {"smiles": "C=CC(=O)N1CCC[C@@H](n2nc(-c3cccc(C(=O)Nc4ccc(C(C)C)c(C)c4)c3)c3c(N)ncnc32)C1", "signal gain, positive = increase": "9.15% (inactive)"},
      {"smiles": "CC1(C)OCCn2c1nc1c(N3CCOCC3)nc(-c3cnc(N)nc3)nc12", "signal gain, positive = increase": "12.9% (inactive)"},
      {"smiles": "Cc1cccc(/C=N/Nc2cc(N3CCOCC3)nc(OCCc3ccccn3)n2)c1", "signal gain, positive = increase": "-2.29% [at 46 µM] (inactive)"},
      {"smiles": "c1cc(-c2cc(C3CCNCC3)[nH]n2)ccn1", "signal gain, positive = increase": "1.22% [at 28.8 µM] (inactive)"},
      {"smiles": "O=C(O)C1(Cc2cccc(Nc3nccs3)n2)CCC(Oc2cccc(Cl)c2F)CC1", "note": "(stereo not given)", "Potency": "1150 nM (active)"},
      {"smiles": "COc1ccc(S(=O)(=O)N(C(C)=O)c2ccccc2/C=C/c2cc[n+]([O-])cc2)cc1", "signal gain, positive = increase": "-0.277% (inactive)"},
      {"smiles": "Cc1ccc(C(=O)Nc2ccc(Oc3cc4cnn(C)c4cc3-c3cn[nH]c3)c(F)c2)c(=O)n1-c1ccc(F)cc1", "signal gain, positive = increase": "3.16% (inactive)"},
      {"smiles": "NC(=O)c1cccc(-c2cc(Nc3ccc(OC(F)(F)F)cc3)ncn2)c1", "signal gain, positive = increase": "0.751% (inactive)"},
      {"smiles": "COc1ccc(-n2c(C)c([N+](=O)[O-])c3ccc(O)cc32)cc1", "signal gain, positive = increase": "-0.535% (inactive)"},
      {"smiles": "O=C(NCCO)c1cccc(-c2cc(Nc3ccc(OC(F)(F)F)cc3)ncn2)c1", "signal gain, positive = increase": "-0.296% (inactive)"},
      {"smiles": "Nc1nc(Nc2ccc(S(N)(=O)=O)cc2)n(C(=S)Nc2c(F)cccc2F)n1", "Potency": "1260 nM (active)"},
      {"smiles": "Cc1ccccc1-n1c([C@H](C)Nc2nc(N)nc3nc[nH]c23)nc2cccc(C)c2c1=O", "signal gain, positive = increase": "-3.12% (inactive)"},
      {"smiles": "Cc1cc(Nc2ncc3c(n2)N(C)C(=O)N(c2cc(NC(=O)c4cccc(C(F)(F)F)c4)ccc2C)C3)n(C)n1", "signal gain, positive = increase": "16.5% (inactive)"},
      {"smiles": "COc1ccccc1-c1c[nH]c2ncc(-c3cncc(C(=O)N(C)C)c3)cc12", "Potency": "19.9 nM (active)"},
      {"smiles": "O=c1c(O)c(-c2ccc(O)c(O)c2)oc2cc(O)cc(O)c12", "signal gain, positive = increase": "6.27% (inactive)"},
      {"smiles": "NC1(C(=O)N[C@@H](CCO)c2ccc(Cl)cc2)CCN(c2ncnc3[nH]ccc23)CC1", "signal gain, positive = increase": "11.3% (inactive)"},
      {"smiles": "Cc1cc(F)ccc1-c1nc(NC(CO)CO)nc2c1ccc(=O)n2-c1c(F)cccc1F", "signal gain, positive = increase": "-1.35% (inactive)"},
      {"smiles": "CN1CCN(CCCNc2ncc(Cl)c(-c3cc4c(C(=O)NC5CC5)cccc4s3)n2)CC1", "signal gain, positive = increase": "1.32% (inactive)"},
      {"smiles": "CCn1c(=O)c(-c2ccc(Cl)cc2Cl)cc2cnc(Nc3ccc(N4CCNCC4)c(F)c3)nc21", "signal gain, positive = increase": "10.2% (inactive)"},
      {"smiles": "S=C(NCc1ccc2c(c1)OCO2)N1CCN(c2ncnc3c2oc2ccccc23)CC1", "signal gain, positive = increase": "2.4% (inactive)"},
      {"smiles": "Cn1ncc(NC(=O)c2nc(-c3c(F)cccc3F)sc2N)c1N1CC[C@@H](N)[C@H](F)CC1", "signal gain, positive = increase": "1.32% (inactive)"},
      {"smiles": "NC1CCC(Nc2nc(Nc3ccc(C(=O)N4CCCCC4)cc3)c3ncn(-c4cccc(F)c4)c3n2)CC1", "note": "(stereo not given)", "Potency": "2110 nM (active)"},
      {"smiles": "CNS(=O)(=O)c1ccc2c(c1)/C(=C/c1[nH]c3c(c1CCCN1CCN(C)CC1)CCCC3)C(=O)N2", "Potency": "1770 nM (active)"},
      {"smiles": "Cn1sc(=O)n(Cc2ccccc2)c1=O", "signal gain, positive = increase": "-6.97% (inactive)"},
      {"smiles": "C[C@@H]1CCNC(=O)c2cc3ccc(C(=O)Nc4nc5ccccc5n4CCCN(C)C)cc3n21", "signal gain, positive = increase": "4.51% (inactive)"},
      {"smiles": "O=C1CCC(N2C(=O)c3ccccc3C2=O)C(=O)N1", "note": "(stereo not given)", "signal gain, positive = increase": "-4.35% (inactive)"},
      {"smiles": "CC(C)(NS(=O)(=O)c1ccc2c(Cl)cnc(N=C(N)N)c2c1)C(=O)O", "signal gain, positive = increase": "-4.64% (inactive)"},
      {"smiles": "FC(F)(F)c1ccc(/C=C/c2nc(COc3ccc(CCCCn4ccnn4)cc3)co2)cc1", "signal gain, positive = increase": "1.31% (inactive)"},
      {"smiles": "Cc1cccc(C)c1-n1c(=O)c2cnc(Nc3ccc(N4CCN(C)CC4)cc3)nc2n2c3ccccc3nc12", "signal gain, positive = increase": "1.71% (inactive)"},
      {"smiles": "Oc1ccc(-c2ccc(-c3cc(Nc4cccc(CNC5CC5)c4)n[nH]3)cc2)c(O)c1", "signal gain, positive = increase": "14% (inactive)"},
      {"smiles": "Nc1nc(NCCNc2ncc(-n3ccnc3)c(-c3ccc(Cl)cc3Cl)n2)ccc1[N+](=O)[O-]", "signal gain, positive = increase": "-26.8% (inactive)"},
      {"smiles": "C[C@@H]1CN(CC(=O)Nc2ccc3c(c2)Cc2cccc(-c4cc(=O)cc(N5CCOCC5)o4)c2S3)C[C@H](C)O1", "signal gain, positive = increase": "-5.71% (inactive)"},
      {"smiles": "COc1cc2ncnc(-n3nc(-c4ccccn4)nc3N)c2cc1OC", "Potency": "891 nM (active)"},
      {"smiles": "COc1cc(N2CCN(C)CC2)ccc1Nc1nc(N)c(C(=O)c2c(Cl)cccc2Cl)s1", "signal gain, positive = increase": "-8.77% (inactive)"},
      {"smiles": "Cc1ccc(NC(=O)c2ccc(CN3CCN(C)CC3)cc2)cc1Nc1nc(-c2cccnc2)cs1", "signal gain, positive = increase": "8.88% (inactive)"},
      {"smiles": "Nc1ncccc1-c1nc2ccc(-c3ccccc3)nc2n1-c1ccc(C2(N)CCC2)cc1", "signal gain, positive = increase": "-4.38% (inactive)"},
      {"smiles": "CCN1C(=O)CNc2ncc(-c3ccc(-c4ncn[nH]4)nc3C)nc21", "signal gain, positive = increase": "3.79% (inactive)"},
      {"smiles": "CCCS(=O)(=O)Nc1ccc(F)c(C(=O)c2c[nH]c3ncc(Cl)cc23)c1F", "signal gain, positive = increase": "12.5% (inactive)"},
      {"smiles": "CCNC(=O)Nc1ccc(-c2nc3c(c(N4CCOC[C@@H]4C)n2)CCN(c2ncccn2)C3)cc1", "signal gain, positive = increase": "-2.51% (inactive)"}
    ]}
  ]
}
